Screening data from PubChem BioAssay.
This is a sample that favours compounds with a hit; in the whole collection about 2.5% have one here.
NSD2 inh: inhibitors of human histone methyltransferase NSD2. O96028. NSD2 peptide methylation, AlphaScreen, 120 min. inhibition, % at 12.5 µM. 0.54% of 310,000 active. AID 743445; in the data active means inhibition above about 50%
RAD52 anneal inh: RAD52 (human) annealing inhibition; P43351; recombinant RAD52 DNA annealing, FRET fluorescence; inhibition, % at 18.7 µM; 0.46% of 360,000 active; AID 651710;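 active means every replicate showing at least 50% inhibition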
Target sequence (P43351 whole entry, looked up): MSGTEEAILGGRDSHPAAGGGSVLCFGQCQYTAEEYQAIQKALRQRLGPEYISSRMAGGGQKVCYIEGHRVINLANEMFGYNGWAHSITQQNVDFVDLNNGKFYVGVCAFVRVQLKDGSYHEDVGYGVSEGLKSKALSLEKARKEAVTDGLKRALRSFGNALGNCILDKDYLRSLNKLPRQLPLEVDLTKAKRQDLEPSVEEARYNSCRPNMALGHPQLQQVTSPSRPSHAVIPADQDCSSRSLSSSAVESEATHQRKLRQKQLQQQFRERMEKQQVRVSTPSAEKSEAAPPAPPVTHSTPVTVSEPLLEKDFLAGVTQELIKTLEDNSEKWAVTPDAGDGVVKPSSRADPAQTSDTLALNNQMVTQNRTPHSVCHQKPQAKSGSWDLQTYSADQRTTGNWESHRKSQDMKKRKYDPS
Ecoli rRNA inh: inhibits bacterial ribosomal RNA function over humanized ribosomes | E. coli WT GFP vs humanized-ribosome RFP mutants, fluorescence, 24 h; hits give low values; DMSO median 0, no signal -100 | GFP signal change (wild-type ribosome), % (test concentration not listed) | 1.6% of 350,000 active;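 active means significant combined selectivity score with lowered wild-type GFP, culture density cut under 30%, mutant RFP and density less affected; inactive means any of these conditions unmet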
AF4-AF9 inh: inhibitors of human MLL-AF4/AF9 interaction; AlphaScreen, biotin-AF4 peptide binding to FLAG-AF9; inhibition, % at 10 µM; 0.47% of 350,000 active;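 active means every replicate reaching a set inhibition limit, whatever the replicate mean, cut at about 25% in these data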
Casp6 inh: caspase-6 (human) enzyme inhibition; P55212; purified caspase-6, Z-VEID-R110 cleavage fluorescence; inhibition, % at 12.5 µM; 0.53% of 350,000 active;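 active means mean inhibition across replicates at least about 35%, with every replicate also reaching that limit, limit read from the data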
Target sequence (P55212 24-179 limits assumed): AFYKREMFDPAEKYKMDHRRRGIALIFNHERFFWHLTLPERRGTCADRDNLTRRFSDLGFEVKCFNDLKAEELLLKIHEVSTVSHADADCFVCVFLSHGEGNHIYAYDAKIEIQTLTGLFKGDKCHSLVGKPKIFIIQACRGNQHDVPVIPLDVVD
Target sequence (P55212 194-293 limits assumed): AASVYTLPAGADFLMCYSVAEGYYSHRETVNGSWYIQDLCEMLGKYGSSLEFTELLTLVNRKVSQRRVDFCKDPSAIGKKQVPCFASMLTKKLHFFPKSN
Each line names hits and unclear results; the compound was inactive in the other large screens; ! = not active in a repeat.

COc1ccc(-n2c(-c3ccc(C(C)(C)C)cc3)n[nH]c2=S)c(OC)c1	none
CO[C@@H]1CN(C)C(=O)c2ccc(NC(=O)Nc3cc(Cl)cc(Cl)c3)cc2OC[C@H](C)NC[C@@H]1C	RAD52 anneal inh 57.9 (no result: NSD2 inh)
O=C(CNC(c1ccccc1)c1ccccc1)Nc1ccccc1Br	Ecoli rRNA inh -33
COc1cccc(CSc2nnc(CSc3nc4nc(C)cc(C)n4n3)s2)c1	Ecoli rRNA inh -29.1 (no result: NSD2 inh)
Cc1nc2nc(-c3ccccc3)cn2nc1C	Ecoli rRNA inh -26 (no result: NSD2 inh)
O=S(=O)(Nc1ccncc1)c1ccccc1	none (no result: RAD52 anneal inh, Ecoli rRNA inh, AF4-AF9 inh, Casp6 inh)
Cc1ccsc1/C=N/NC(=O)c1nnn(-c2nonc2N)c1C(C)C	Ecoli rRNA inh -18.1
O=C(O)C1CC(=O)N(c2ccc(F)cc2)C1 (centres undefined)	none (no result: RAD52 anneal inh, Ecoli rRNA inh, AF4-AF9 inh, Casp6 inh)
Cc1ccc(C(=O)NCCN2C3=NC[C@H](Cc4ccc(O)cc4)N3C[C@H]2Cc2ccc(O)cc2)cc1Br	AF4-AF9 inh 29 (no result: NSD2 inh)
COc1ccc2c3c([nH]c2c1)[C@@H](CO)N(CC1CCOCC1)CC31CN(C(=O)C2CC2)C1	none (no result: NSD2 inh)
CC(C)Cc1nnc(NS(=O)(=O)c2ccccc2)s1	Ecoli rRNA inh -16.6
O=C(Cc1ccc(S(=O)(=O)N2CCCCC2)s1)Nc1ccc(F)c(F)c1	none
Cc1cc(C(=O)Nc2cccc3c2O[C@H](CN(C)S(=O)(=O)c2ccc(Cl)cc2)[C@H](C)CN([C@H](C)CO)C3=O)n(C)n1	Ecoli rRNA inh -22 (no result: NSD2 inh)
Cc1cc(=O)[nH]c(SCC(=O)c2ccc(O)c(O)c2)n1	Casp6 inh 36
N#Cc1c(NC(=O)c2ccc([N+](=O)[O-])o2)sc2c1CCC2	Casp6 inh 59 (no result: NSD2 inh)
Cc1ccc(/C=C2\CCC(C3CCCC3)C2=O)cc1 (centres undefined)	none (no result: RAD52 anneal inh, Ecoli rRNA inh, AF4-AF9 inh, Casp6 inh)
O=C(O)c1ccc(NN=Cc2cc(=O)[nH]c(=O)[nH]2)cc1	none
Cc1ccc(NC(=O)CN2CCN(Cc3ccccc3)CC2)c(Br)c1	Ecoli rRNA inh -23
Cc1ccc(C)c(-c2ccc(=O)n(Cc3c(F)cccc3Cl)n2)c1	none
O=C(O)CN1C(=O)/C(=C\c2ccccc2OCc2ccc(F)cc2)SC1=S	Ecoli rRNA inh -39
Cc1ccc(S(=O)(=O)Nc2cccc3c2O[C@@H](CN(C)C(=O)Nc2c(C)noc2C)[C@@H](C)CN([C@H](C)CO)C3=O)cc1	none (no result: NSD2 inh, Casp6 inh)
Cn1ccc2c(-c3ccc(F)nc3)cc3c(c21)C1CCC3O1 (centres undefined)	none (no result: NSD2 inh)
O=C(c1ccccn1)N1C[C@H]2[C@@H](c3ccccc31)[C@@H](CO)N2C(=O)C1CCCCC1	none (no result: NSD2 inh)
CN(CCCOc1ccccc1Br)Cc1ccccc1	none
CC(=O)N(C)C[C@H]1Oc2ccccc2CC(=O)N(C)C[C@H]1C	none (no result: NSD2 inh, RAD52 anneal inh, AF4-AF9 inh, Casp6 inh)
CN(C)CCCn1c(SCC(=O)Nc2nc(-c3cccc(Br)c3)cs2)nc2ccccc2c1=O	AF4-AF9 inh 35.2
C[C@H](CO)N1C[C@H](C)[C@H](CN(C)C(=O)CCCN(C)C)OCCCC[C@H](C)Oc2ccc(NS(C)(=O)=O)cc2C1=O	none (no result: NSD2 inh)
COc1cc(OC)c(C(=O)OCC(=O)N(Cc2ccccc2)C(C)(C)C)cc1OC	Ecoli rRNA inh -29.9
CCC(=O)N/C(N)=N/c1nc(C)c2cc(C)c(C)cc2n1	none
CCOc1cc(/C=N/Nc2ccc(S(=O)(=O)Nc3ccccc3C(=O)O)cc2[N+](=O)[O-])cc(Cl)c1O	Ecoli rRNA inh -8.1
CN(C)CC#Cc1ccc([C@@H]2[C@H]3CN(C(=O)CN(C)C)CCCCN3[C@H]2CO)cc1	RAD52 anneal inh 62 (no result: NSD2 inh)
Cc1nnn(C23CC4CC(CC(CC(=O)Nc5cccc(F)c5)(C4)C2)C3)n1	none
Cc1ccccc1N=C(NO)c1nonc1N	Ecoli rRNA inh -29.2
CCCCn1nc(C(=O)NCC2COc3ccccc3O2)c2ccccc2c1=O (centres undefined)	Ecoli rRNA inh -36
O=C(O)c1cccc(-n2cccc2C=C2C(=O)c3ccccc3C2=O)c1	none (no result: Casp6 inh)
Cc1ccc(C)c(NC(=O)CSc2sc3c(O)cc(=O)[nH]c3c2C#N)c1	Casp6 inh 47 (no result: NSD2 inh)
CCC(=O)N1[C@@H]2c3ccc(C4=CCCCC4)c(=O)n3C[C@H]1[C@H](CO)[C@H]2C(=O)N[C@H](C)c1ccccc1	none (no result: NSD2 inh)
CN1CCN(C(=O)C(=O)c2cn(CC(=O)N3CCOCC3)c3ccccc23)CC1	none (no result: Ecoli rRNA inh)
C[C@@H]1CN([C@@H](C)CO)C(=O)c2cc(NS(=O)(=O)c3cn(C)cn3)ccc2O[C@H]1CN(C)S(=O)(=O)c1cn(C)cn1	none (no result: NSD2 inh, RAD52 anneal inh, AF4-AF9 inh, Casp6 inh)
COc1ccc2c3c(n(C)c2c1)[C@H](CO)N(C(C)=O)CC31CCN(C(=O)NC(C)C)CC1	none (no result: NSD2 inh)
COc1ccc(Cc2nnc(NC(=O)c3ccccc3[N+](=O)[O-])s2)cc1	Ecoli rRNA inh -29.8
C[C@@H]1CN([C@@H](C)CO)C(=O)Cc2cc(N(C)C)ccc2O[C@@H]1CN(C)Cc1ccc(-c2ccccc2)cc1	AF4-AF9 inh 42 (no result: NSD2 inh)
CO[C@H]1CN(C)C(=O)c2ccc(NC(=O)C3CC3)cc2OC[C@@H](C)N(C)C[C@@H]1C	none (no result: NSD2 inh)
O=C(Oc1c(-c2ccccc2)c(=O)n2c3c(cccc13)CC2)c1ccc(F)cc1	none (no result: Ecoli rRNA inh)
O=C(c1cccnc1)N1CC(=O)N2[C@H](CO)[C@H](c3ccc(/C=C/c4ccccc4)cc3)[C@@H]2C1	none (no result: NSD2 inh)
c1cncc(-c2ccc([C@@H]3[C@H]4CNC[C@@H]3N4CC3CCOCC3)cc2)c1	none (no result: NSD2 inh, RAD52 anneal inh, AF4-AF9 inh, Casp6 inh)
Cc1ccc(-n2c(-c3ccccc3)c[n+]3c2CCC3)cc1	none
CCN1CCN(C2=C(NS(=O)(=O)c3ccc(C)cc3)C(=O)c3ccccc3C2=O)CC1	NSD2 inh 51, Ecoli rRNA inh -18, Casp6 inh 62
Cc1sc2nc[nH]c(=O)c2c1-c1ccc(F)cc1	none
